Data published in PubChem BioAssay (EPA / NIEHS).
Records with an inconclusive call do not appear. Activity calls are given as the source filed them. How the source made its calls: active means hit-call score of the fitted dose curve at least 0.9, where 1 is the maximum; inconclusive means response in the unintended direction; inactive means score below 0.9.

Molecular target: human Serotonin, 5-Hydroxytryptamine Receptor 5A (5HT5A), HTR5A (gene 3361) (UniProt P47898)
Assay: NVS_GPCR_h5HT5A: NovaScreen (NVS) G Protein-Coupled Receptor Assay for human Serotonin, 5-Hydroxytryptamine Receptor 5A (5HT5A) (AID 2283251)
Method in brief: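 Cell-free radioligand displacement binding on HEK293-derived membrane protein, 1 h incubation, filter-based scintillation counting. Primary screen in duplicate at 25 uM, actives followed in concentration series; loss of signal fitted versus DMSO.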

human Serotonin, 5-Hydroxytryptamine Receptor 5A (5HT5A), HTR5A (gene 3361), sequence (P47898 whole entry, looked up): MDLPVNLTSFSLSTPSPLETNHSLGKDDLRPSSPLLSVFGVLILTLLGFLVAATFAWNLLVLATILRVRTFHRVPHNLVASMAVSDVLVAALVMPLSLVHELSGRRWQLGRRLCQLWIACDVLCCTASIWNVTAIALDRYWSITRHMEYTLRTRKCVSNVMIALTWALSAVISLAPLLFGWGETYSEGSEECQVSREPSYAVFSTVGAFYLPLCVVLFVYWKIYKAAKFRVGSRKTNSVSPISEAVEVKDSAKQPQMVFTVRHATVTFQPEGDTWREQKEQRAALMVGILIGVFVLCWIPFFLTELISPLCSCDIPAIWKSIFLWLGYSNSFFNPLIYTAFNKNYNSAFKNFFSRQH

Compound | AC50 | outcome
CCOC(=O)COc1ccc2c(c1)CC(NCC(O)c1cccc(Cl)c1)CC2 (stereo not drawn) | 18.8 µM (active) | 
CCn1nc(Cc2ccccc2)cc1C1CCN(C[C@H]2C[C@H](N(C)[C@@H](C(=O)O)C(C)C)C[C@@H]2c2cccc(F)c2)CC1 | 13.8 µM (active) | 
O=C(CCCCCCCCc1cccnc1)N1CCC(C=C(c2ccccc2)c2ccccc2)CC1 |  | inactive
Nc1ccc(Nc2ccccc2)cc1 | 11.3 µM (active) | 
CCC(C)(C)C(=O)O[C@H]1C[C@@H](C)C=C2C=C[C@H](C)[C@H](CC[C@@H]3C[C@@H](O)CC(=O)O3)[C@H]21 |  | inactive
Cc1[nH]cnc1C[C@H]1CCc2c(C)c3ccccc3n2C1=O | 2.93 µM (active) | 
CCOc1cccc(-n2cc(C(=O)N3CCN(c4cc(C(=O)O)c5ccccc5c4)CC3)nc2-c2ccc(C)cc2)c1 | 34 µM (active) | 

Molecular target: guinea pig Opioid, Kappa 1 Receptor (OpiateK), OPRK1 (gene 100135587) (UniProt P41144)
Sequence (P41144 whole entry, looked up): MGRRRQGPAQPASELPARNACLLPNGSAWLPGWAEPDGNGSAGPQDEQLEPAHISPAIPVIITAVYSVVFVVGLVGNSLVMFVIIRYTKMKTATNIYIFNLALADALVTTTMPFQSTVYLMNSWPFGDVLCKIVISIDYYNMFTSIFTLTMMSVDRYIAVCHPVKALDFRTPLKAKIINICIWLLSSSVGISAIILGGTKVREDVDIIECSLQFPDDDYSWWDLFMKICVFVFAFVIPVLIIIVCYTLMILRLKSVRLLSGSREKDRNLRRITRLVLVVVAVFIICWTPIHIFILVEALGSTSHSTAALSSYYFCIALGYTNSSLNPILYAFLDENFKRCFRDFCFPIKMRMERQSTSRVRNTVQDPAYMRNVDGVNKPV
Assay: NVS_GPCR_gOpiateK: NovaScreen (NVS) G Protein-Coupled Receptor Assay for guinea pig Opioid, Kappa 1 Receptor (OpiateK) (AID 2283252);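 further: radioligand displacement from kappa opioid receptor in guinea pig cerebellar membranes; active means reduced radioligand binding relative to DMSO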
Method in brief: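 Guinea pig cerebellar membranes, radioligand displacement with filter-based scintillation counting, 2 h after dosing. Primary screen single concentration 25 uM in duplicate; actives retested in concentration series; loss of binding fitted versus DMSO.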

Compound | AC50 | outcome
CC[C@H]1CC[C@H](NCc2cc3c(cc2OC)[C@H]2C[C@H]2C(=O)N3C)[C@H](c2ccccc2)N1 | 2.02 µM (active) | 
CCn1nc(Cc2ccccc2)cc1C1CCN(C[C@H]2C[C@H](N(C)[C@@H](C(=O)O)C(C)C)C[C@@H]2c2cccc(F)c2)CC1 | 8.5 µM (active) | 
Cn1c(=O)cc(Oc2ccc(F)cc2F)c2cnc(NCC(C)(C)O)nc21 |  | inactive
Nc1ccc(Nc2ccccc2)cc1 | 20.6 µM (active) | 
O=C(O)CC(O)C(=O)O (stereo not drawn) |  | inactive
CCCN(C1CCN(C(=O)C2CCNCC2)CC1)[C@@H]1CCc2ccc(OC)cc2C1 | 7.41 µM (active) | 
CNS(=O)(=O)c1cc(C(=O)N2CCC(CCN3C4CCC3CC(n3c(C)nc5ccccc53)C4)(c3cccc(F)c3)CC2)c(Cl)cc1F (stereo not drawn) | 0.935 µM (active) | 
On1ccccc1=S | 10.4 µM (active) | 
COCCOc1cc2cc(C(=O)NC3CCN(C(C)C)CC3)n(CC(=O)Nc3ccc(Cl)cn3)c2cn1 |  | inactive
Cc1[nH]cnc1C[C@H]1CCc2c(C)c3ccccc3n2C1=O |  | inactive
Cc1c(-c2cccnc2)c2ccccc2n1CCCCC(=O)O | 14.7 µM (active) | 

Molecular target: human Adenosine A1 Receptor (AdoRA1), ADORA1 (gene 134) (UniProt P30542)
Sequence (P30542 whole entry, looked up): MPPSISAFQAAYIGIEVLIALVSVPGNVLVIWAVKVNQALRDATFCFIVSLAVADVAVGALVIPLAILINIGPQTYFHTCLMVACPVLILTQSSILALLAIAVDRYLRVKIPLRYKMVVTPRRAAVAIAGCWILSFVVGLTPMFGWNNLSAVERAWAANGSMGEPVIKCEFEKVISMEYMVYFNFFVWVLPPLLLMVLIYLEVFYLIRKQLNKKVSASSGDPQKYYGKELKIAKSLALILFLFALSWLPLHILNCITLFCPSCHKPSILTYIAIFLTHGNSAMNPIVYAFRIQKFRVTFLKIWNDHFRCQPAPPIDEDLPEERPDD
Assay: NVS_GPCR_hAdoRA1: NovaScreen (NVS) G Protein-Coupled Receptor Assay for human Adenosine A1 Receptor (AdoRA1) (AID 2283254)
Method in brief: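 Each chemical is first tested twice at 25 uM, actives later in dilution series, against a radioligand bound to human cortex membranes; after 1 h, filter-retained counts are compared with DMSO controls, lower signal indicating displacement.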

Compound | AC50 | outcome
CC[C@H]1CC[C@H](NCc2cc3c(cc2OC)[C@H]2C[C@H]2C(=O)N3C)[C@H](c2ccccc2)N1 | 13.6 µM (active) | 
COc1ccc(-n2nc(C(F)F)cc2-c2ccc(S(C)=O)cc2)cc1 (stereo not drawn) | 5.7 µM (active) | 
Nc1ccc(Nc2ccccc2)cc1 |  | inactive
COCCOc1cc2cc(C(=O)NC3CCN(C(C)C)CC3)n(CC(=O)Nc3ccc(Cl)cn3)c2cn1 |  | inactive
CCOc1cccc(-n2cc(C(=O)N3CCN(c4cc(C(=O)O)c5ccccc5c4)CC3)nc2-c2ccc(C)cc2)c1 | 14.3 µM (active) | 
